# Inconclusive results are not listed. Activity calls are given as the source filed them. How the source made its calls, unless noted: active means hit-call score of the fitted dose curve at least 0.9, where 1 is the maximum; inconclusive means response in the unintended direction; inactive means score below 0.9.
# Key:
# [1] = Tanguay_ZF_120hpf_CIRC_legacy: (Legacy) Oregon State University Tanguay Lab 120 Hour Post-fertilization zebrafish Assay for Circulatory Malformation (AID 2283651)
# Outline: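 Static exposure, 6–120 hpf, 28C, sealed and dark; one dechorionated 5D embryo/well; DMSO 0.64% v/v final. Binary circulation endpoint by brightfield; dead embryos not scored.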
# [2] = Tanguay_ZF_120hpf_SWIM_legacy: (Legacy) Oregon State University Tanguay Lab 120 Hour Post-fertilization zebrafish Assay for Swim Bladder Malformation (AID 2283654);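 further: swim bladder malformation in each larva scored yes or no under brightfield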
# Outline: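 Tropical 5D embryos dechorionated at 4 hpf; 1 embryo/well from 6 hpf; static, sealed, dark exposure at 28C until 120 hpf; final DMSO 0.64%; 5uM trimethyltin chloride positive control; swim bladder defect recorded yes/no; dead embryos not scored.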
# [3] = Tanguay_ZF_120hpf_TRUN_legacy: (Legacy) Oregon State University Tanguay Lab 120 Hour Post-fertilization zebrafish Assay for Truncated Body (AID 2283655)
# Outline: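 Whole-embryo zebrafish screen: dechorionated 5D embryos, static exposure 6–120 hpf, 28C, sealed foil-covered plates, 0.64% DMSO. Binary truncation call; gain of signal versus DMSO baseline.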
# [4] = Tanguay_ZF_120hpf_NC_legacy: (Legacy) Oregon State University Tanguay Lab 120 Hour Post-fertilization zebrafish Assay for Notochord and Tail Malformation (AID 2283656)
# Outline: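 Binary notochord-distortion calls, made by brightfield inspection, form the read-out; activity is fitted in the positive direction against DMSO. Exposure ran statically from 6 to 120 hpf at 28C with 0.64% DMSO.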
# [5] = Tanguay_ZF_120hpf_TR_legacy: (Legacy) Oregon State University Tanguay Lab 120 Hour Post-fertilization zebrafish Assay for Touch Response (AID 2283667)
# Outline: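 Binary touch-response call at 120 hpf, analysed as gain of signal versus DMSO baseline. Wild-type 5D larvae, static exposure at 28C, 0.64% DMSO final; 5uM trimethyltin chloride as positive control.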
# [6] = STM_H9_OrnithineISnorm_perc: Stemina devTOX quickPredict H9 human embryonic stem cell (hESC)-based Assay for Ornithine (ORN) Metabolite Biomarker, Normalized (AID 2283712; active means hit-call score of the fitted dose curve at least 0.9, where 1 is the maximum; inactive means score below 0.9;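 further: ornithine released into spent medium during last day measured by mass spectrometry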)
# Outline: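 UPLC-HRMS readout: endogenous ornithine EIC area / 13C-ORN internal standard, then % of 0.1% DMSO median. H9 hESCs (pluripotent), 72h exposure, re-dosed with fresh media q24h; last 24-h spent media, deproteinized in 40% acetonitrile.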
# [7] = STM_H9_CystineISnorm_perc: Stemina devTOX quickPredict H9 human embryonic stem cell (hESC)-based Assay for Cystine (CYSS) Metabolite Biomarker, Normalized (AID 2283713; active means hit-call score of the fitted dose curve at least 0.9, where 1 is the maximum; inactive means score below 0.9)
# Outline: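 UPLC-HRMS read-out: endogenous cystine peak area in spent medium, normalized to isotope-labeled internal standard and to median of 0.1% DMSO controls. Pluripotent H9 cells, 72h exposure, daily medium/compound replenishment; medium from last 24h sampled.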
# [8] = STM_H9_OrnCyssISnorm_ratio: Stemina devTOX quickPredict H9 human embryonic stem cell (hESC)-based Assay for Ornithine (ORN):Cystine (CYSS) Ratio (AID 2283714)
# Outline: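 UPLC-HRMS of spent media: ORN/CYSS ratio of internal-standard-normalized percentages, DMSO (0.1%) baseline. Pluripotent H9 hESCs, 72h exposure, daily re-dosing with fresh media; last 24h media collected.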
# [9] = Tanguay_ZF_120hpf_ActivityScore_legacy: (Legacy) Oregon State University Tanguay Lab 120 Hour Post-fertilization zebrafish Assay Score for Activity (AID 2283742);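 on AC50: dechorionated Tropical 5D wild-type zebrafish embryos held singly per well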
# Outline: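 Dechorionated 5D embryos, one per well, static exposure 6–120 hpf, 28C, sealed and dark; final DMSO 0.64% (vol/vol). Brightfield binary scoring of mortality plus 18 endpoints; gain-of-signal fit versus DMSO baseline.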
# [10] = system: Thyroperoxidase (TPO), gene 54314; test: CCTE_Simmons_AUR_rTPO: CCTE's Amplex UltraRed Assay for Thyroperoxidase (TPO) Inhibition, Simmons Lab (AID 2283662);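 on AC50: potency for loss of signal meaning inhibition of peroxidase activity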
# Outline: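 Cell-free peroxidase activity assay using rat thyroid gland microsomes with excess H2O2 (300 uM) and 25 uM Amplex UltraRed. Compounds tested from 5 nM to 87.5 uM; fluorescence measured after 30 min at 37C, analysed relative to DMSO baseline.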
# [11] = CCTE_Simmons_CellTiterGLO_HEK293T: Viability Assessment in CCTE's Assays for Thyroperoxidase (TPO) Inhibition, Simmons Lab (AID 2283665);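 on AC50: cells exposed to compound for 24 h before readout; actives reduce ATP signal below DMSO vehicle meaning cytotoxicity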
# Outline: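 Luminescent ATP readout (CellTiter-Glo, 20 min at room temperature) after 24 hr exposure of HEK293T cells to 5 nM–87.5 uM final compound; signal loss relative to DMSO vehicle indicated cytotoxicity; dichlone titrated as positive control.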
# [12] = CEETOX_H295R_MTT_cell_viability: Viability Assessment in the CeeTox HT-H295R MTT Assay (AID 2283718; active means hit-call score of the fitted dose curve at least 0.9, where 1 is the maximum; inactive means score below 0.9;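 on AC50: curve fitted both ways so AC50 may mark viability loss or gain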)
# Outline: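 Human H295R adrenal cells, prestimulated 48 h with 10 uM forskolin, were exposed 48 h to chemicals in 0.1% DMSO. Viability was measured in the same wells by MTT (0.5 mg/ml, 4 h, 37 C), absorbance 570/650 nm, as percent of controls.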
# [13] = CCTE_Padilla_ZF_144hpf_TERATOSCORE: (Legacy) CCTE's 144 Hour Post-fertilization zebrafish Assay Teratoscore, Padilla Lab (AID 2283679; active means hit-call score of the fitted dose curve at least 0.9, where 1 is the maximum; inactive means score below 0.9;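 on AC50: zebrafish embryos with chorions exposed by immersion from 6-8 hpf to 5 dpf with daily renewal; teratogenicity score from eye scoring of death hatching and malformations at 144 hpf; higher score means more developmental defects relative to DMSO baseline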)
# Outline: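 Larvae scored by eye at 144 hpf for death, hatching and malformations after a day in clean Hanks'. Before that, daily-renewed exposure at 80 uM (0.4% DMSO, 26C) from roughly 6-8 hpf through 5 dpf, 4 embryos per chemical.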
# [14] = ArunA_CellTiter_hNC: Viability Assessment in the ArunA Biomedical's Oris Neural Crest (hNC) Cell Migration Assay (AID 2283752)
# Outline: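 hNC cells (H9 ESC-derived), 60,000/well, Matrigel, LIF + bFGF medium; 16 h 37C attachment; 72 h compound in test medium; CellTiter Aqueous One read-out; loss-of-signal vs DMSO baseline.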
# [15] = system: Thyroperoxidase (TPO), gene 445522; test: CCTE_Simmons_GUA_TPO: CCTE's Guaiacol Assay for Thyroperoxidase (TPO) Inhibition, Simmons Lab (AID 2283750)
# Outline: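 Porcine thyroid microsomes (25 ug) in 200mM potassium phosphate, preincubated 30 s at 37C with compound (8 concentrations, 5 nM–87.5 uM) and 35mM guaiacol; 1mM H2O2 starts reaction. Absorbance change at 450nm over first 80 s; loss of signal versus DMSO, three replicates.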
smiles,measurement,setting,value
COCCOCCO,outcome,[1],inactive
same,outcome,[2],inactive
same,outcome,[3],inactive
same,outcome,[4],inactive
same,outcome,[5],inactive
same,outcome,[6],inactive
same,outcome,[7],inactive
same,outcome,[8],inactive
same,outcome,[9],inactive
O=[N+]([O-])c1ccccc1,outcome,[1],inactive
same,outcome,[2],inactive
same,outcome,[3],inactive
same,outcome,[5],inactive
same,outcome,[6],inactive
same,outcome,[7],inactive
same,outcome,[9],inactive
Nc1ccc(Cl)cc1,outcome,[1],inactive
same,outcome,[2],inactive
same,outcome,[4],inactive
same,AC50,[10],0.315 µM (active)
same,outcome,[11],inactive
same,outcome,[12],inactive
same,outcome,[9],inactive
Nc1ccc2ccccc2c1,outcome,[1],inactive
same,outcome,[2],inactive
same,outcome,[3],inactive
same,outcome,[4],inactive
same,AC50,[10],0.34 µM (active)
same,outcome,[11],inactive
same,AC50,[13],42.1 µM (active)
same,outcome,[6],inactive
same,outcome,[7],inactive
same,outcome,[8],inactive
same,AC50,[12],23.9 µM (active)
same,AC50,[9],36.8 µM (active)
CC(Cc1ccc(OCC(=O)O)cc1)NCC(O)c1csc(C(F)(F)F)n1 (stereo not drawn),outcome,[1],inactive
same,outcome,[2],inactive
same,outcome,[3],inactive
same,outcome,[4],inactive
same,outcome,[5],inactive
same,outcome,[9],inactive
CCCCN(CCCC)SN(C)C(=O)Oc1cccc2c1OC(C)(C)C2,outcome,[1],inactive
same,outcome,[2],inactive
same,outcome,[3],inactive
same,outcome,[4],inactive
same,outcome,[5],inactive
same,AC50,[13],6.04 µM (active)
same,outcome,[9],inactive
O=P1(N(CCCl)CCCl)NCCCO1 (stereo not drawn),outcome,[1],inactive
same,outcome,[2],inactive
same,outcome,[3],inactive
same,outcome,[4],inactive
same,outcome,[9],inactive
Cc1ccc(N)cc1N,outcome,[1],inactive
same,outcome,[2],inactive
same,outcome,[3],inactive
same,outcome,[4],inactive
same,AC50,[10],9.92 µM (active)
same,outcome,[11],inactive
same,outcome,[5],inactive
same,AC50,[6],89.7 µM (active)
same,outcome,[7],inactive
same,AC50,[8],65.8 µM (active)
same,outcome,[12],inactive
same,AC50,[9],0.00921 µM (active)
same,outcome,[14],inactive
CCCCc1ccccc1,outcome,[1],inactive
same,outcome,[2],inactive
same,outcome,[3],inactive
same,outcome,[5],inactive
same,outcome,[9],inactive
CC(Cl)(Cl)C(=O)O,outcome,[1],inactive
same,outcome,[2],inactive
same,outcome,[3],inactive
same,outcome,[4],inactive
same,outcome,[5],inactive
same,outcome,[9],inactive
Cc1ccc(O)cc1C,outcome,[1],inactive
same,outcome,[2],inactive
same,outcome,[3],inactive
same,outcome,[4],inactive
same,outcome,[5],inactive
same,outcome,[9],inactive
Nc1cc2c3c(c1)C(c1ccccc1)=N[C@@H](NC(=O)c1cccnc1)C(=O)N3CC2,outcome,[1],inactive
same,outcome,[2],inactive
same,outcome,[3],inactive
same,outcome,[4],inactive
same,AC50,[10],23.1 µM (active)
same,outcome,[11],inactive
same,outcome,[5],inactive
same,outcome,[12],inactive
same,outcome,[9],inactive
same,outcome,[15],inactive
CCCCCCCc1ccc(O)cc1,outcome,[1],inactive
same,outcome,[2],inactive
same,outcome,[3],inactive
same,outcome,[4],inactive
same,AC50,[10],10.2 µM (active)
same,AC50,[11],10.1 µM (active)
same,outcome,[5],inactive
same,AC50,[13],6.11 µM (active)
same,outcome,[9],inactive
Cc1cccc(N)c1,outcome,[1],inactive
same,outcome,[2],inactive
same,outcome,[3],inactive
same,outcome,[4],inactive
same,AC50,[10],0.268 µM (active)
same,outcome,[11],inactive
same,outcome,[13],inactive
same,outcome,[12],inactive
same,outcome,[9],inactive
same,AC50,[15],8.25 µM (active)
CCOP(=S)(Oc1ccc([N+](=O)[O-])cc1)c1ccccc1 (stereo not drawn),outcome,[1],inactive
same,outcome,[2],inactive
same,outcome,[3],inactive
same,outcome,[4],inactive
same,AC50,[10],10.2 µM (active)
same,outcome,[11],inactive
same,outcome,[5],inactive
same,AC50,[13],1.19 µM (active)
same,outcome,[12],inactive
same,outcome,[9],inactive
O=C(O)C(Cl)Cl,outcome,[1],inactive
same,outcome,[2],inactive
same,outcome,[3],inactive
same,outcome,[4],inactive
same,outcome,[5],inactive
same,outcome,[13],inactive
same,outcome,[6],inactive
same,outcome,[7],inactive
same,outcome,[8],inactive
same,outcome,[9],inactive
CC(C)(C)c1ccc(O)cc1,outcome,[1],inactive
same,outcome,[2],inactive
same,outcome,[3],inactive
same,outcome,[4],inactive
same,AC50,[10],2.73 µM (active)
same,AC50,[11],57.4 µM (active)
same,outcome,[5],inactive
same,AC50,[13],57.8 µM (active)
same,AC50,[9],42.8 µM (active)
CCC1(c2ccccc2)C(=O)N=C(O)NC1=O (stereo not drawn),outcome,[1],inactive
same,outcome,[2],inactive
same,outcome,[3],inactive
same,outcome,[4],inactive
same,outcome,[10],inactive
same,outcome,[11],inactive
same,outcome,[5],inactive
same,AC50,[6],0.0967 µM (active)
same,outcome,[7],inactive
same,outcome,[8],inactive
same,outcome,[9],inactive
CCNc1nc(Cl)nc(NC(C)(C)C)n1,outcome,[1],inactive
same,outcome,[2],inactive
same,outcome,[3],inactive
same,outcome,[4],inactive
same,outcome,[5],inactive
same,outcome,[13],inactive
same,outcome,[12],inactive
same,outcome,[9],inactive
CCC(C)(C)c1ccc(O)cc1,outcome,[1],inactive
same,AC50,[2],47.2 µM (active)
same,AC50,[3],31.6 µM (active)
same,AC50,[4],47.9 µM (active)
same,AC50,[10],4.91 µM (active)
same,AC50,[11],28.1 µM (active)
same,AC50,[5],48.3 µM (active)
same,AC50,[13],14.2 µM (active)
same,AC50,[6],78.2 µM (active)
same,outcome,[7],inactive
same,AC50,[8],40.1 µM (active)
same,outcome,[12],inactive
same,AC50,[9],21.3 µM (active)

# — PubChem BioAssay (EPA / NIEHS)
